In all, about 68,000 compounds went through this assay and about 2,700 (4%) showed an effect of 50% or more. This excerpt belongs to a sample that is enriched for strong results.

In the assay the test system is Plasmodium berghei. The assay is described as follows: Screen against P. berghei liver stage (PbLuc), transformed with Luciferase, at 2uM. Format: functional, HepG2. The following applies: tested at 2 uM.
In the case of `CC(C)n1cnnc1CNC(=O)CCCOc1ccccc1F`, the INHIBITION is reported as 18.74%.

As for `CC(C)N(C)Cc1cc(=O)n2c(n1)CN(C(=O)c1ccnnc1)CCC2`, the INHIBITION worked out at 25.92%. With `Cc1ccc(N2C[C@H]3OCC[C@H]3[C@H](C(=O)NCC3CC3)C2)nn1`, the INHIBITION worked out at -11.4%. Consider `Cc1cccc(CN2CCc3ncnc(-c4ccsc4)c3CC2)n1`, for which the INHIBITION was found to be -1.33%.

As for `CC(CC(=O)Nc1ncn(CC(=O)N2CCCCCC2)n1)C1CC1` (stereo unspecified), the INHIBITION was 34.73%. For the compound `CC(C)SCC(=O)NCc1cc2n(n1)CCCN(C1CCCCC1)C2`, the INHIBITION stood at 50.02%. Turning to `Cc1cc(C[C@@H]2COC[C@H]2NCc2ccccc2C(F)(F)F)on1`, the INHIBITION is on record as 32.31%. Take `CCN(CC)C1COc2c(cc(Br)c(C)c2C)C1=O` (stereo unspecified): the INHIBITION was 24.56%. As for `COC(=O)c1cc(C2CC2)nc2c(Cl)cnn12`, the figure is 70.37%; as for `CNC(=O)CN1C(=O)CN(C(=O)COC)CCC(OC)c2ccccc21` (stereo unspecified), -8.2%; as for `COc1ccc(N2CCC(N(C)C(C)C(=O)N(C)C)CC2)cc1` (stereo unspecified), -2.89%. With `N#Cc1ccc(SCCCO)c(F)c1`, the INHIBITION is given as -22.89%.

On to `Cc1cccc(CN2CCC(n3cc(CCO)nn3)CC2)c1C`, for which the INHIBITION is given as 55.36%. Regarding `COc1ccc(C(=O)N2C[C@@H](C(=O)O)[C@H](c3ccccc3C)C2)c(O)c1`, the INHIBITION is recorded as -43.72%. For `Cc1cc(C(=O)N2CCC(c3nccn3Cc3ccncc3)CC2)no1`, the INHIBITION was 17.75%. Regarding `Cc1cc(C)n(CC2CN(CCOc3ccc(C#N)cc3)CCO2)n1` (stereo unspecified), the INHIBITION is 13.24%.

Take `COCC(=O)N1CCCC1c1cccc(Nc2ncc(C)s2)n1` (stereo unspecified): the INHIBITION came out at 44.48%. Take `CCc1nc(NC(=O)NCCc2cscn2)nn1C`: the INHIBITION is 1.88%. On to `CS(=O)(=O)c1ccc(C(O)CN2CCC(c3ccn[nH]3)CC2)cc1` (stereo unspecified), for which the INHIBITION is listed as 14.82%. As for `O=C(CC1CC1)N[C@@H]1CN(Cc2ccoc2)C[C@@H]2CCCO[C@@H]21`, the figure is 35.89%. Regarding `O=C(C1CC(c2ccccc2)=NO1)N1CCCCc2ccccc21` (stereo unspecified), the INHIBITION was determined as 24.84%. With `O[C@@H]1C[C@@H](c2nc(-c3ccccc3)no2)N(C2CCOCC2)C1`, the INHIBITION is 16.47%. `O=C(c1ccc(S(=O)(=O)N2CCNCC2)cc1)N1CCCC(O)C1` (stereo unspecified): the INHIBITION came to 57.4%. For the compound `Cn1c(=O)n(C)c2cc(C3SCC(=O)Nc4ccsc43)ccc21` (stereo unspecified), the INHIBITION came out at 74.91%. To `CCc1ccc(C2CC(=O)Nc3c2c(=O)[nH]n3C(C)C)cc1` (stereo unspecified) belongs -9.13%. For the compound `Cc1ccc(-c2noc(CN3CCOC(CN(C)C)C3)n2)cc1F` (stereo unspecified), the INHIBITION was -19.76%. `COc1cccc(-c2noc3c2CN(c2nc(C)ncc2C)CC3)c1`: the INHIBITION turned out to be 36.28%. With `Cc1nn(C)cc1C(=O)N1CCCN(C2Cc3ccccc3C2)CC1`, the INHIBITION was 19.12%. In the case of `CCCc1cc(C(=O)N[C@@H]2CC[C@@H](N3CCOCC3)[C@@H]2O)no1`, the INHIBITION is listed as 4.06%. In the case of `Cc1ccccc1OCC(=O)NCC(c1ccc(N(C)C)cc1)N(C)C` (stereo unspecified), the INHIBITION is 36.6%. Take `Cc1ccc(-n2cc3[nH]c(=O)[nH]n3c2=O)cc1`: the INHIBITION was -15.37%. For the compound `N#Cc1ccc(OCC(O)CN2CCN(c3nccs3)CC2)cc1` (stereo unspecified), the INHIBITION is given as 2.2%. As for `CCC(CC)N(Cc1ccc2c(c1)OCO2)C(=O)c1ccc(=O)n(C)c1`, the INHIBITION worked out at -55.13%. To `COCc1n[nH]c2c1CN(Cc1cccs1)C2` belongs 56.21%; to `Cc1noc(C)c1CNC(=O)N(C1CC1)C(C)c1ccco1` (stereo unspecified), 50.91%; to `O=C(Nc1cc(F)ccc1OCC1CCCO1)NC1CC1` (stereo unspecified), 56.62%.

These data come from ChEMBL document CHEMBL4513216, “Probing the Open Global Health Chemical Diversity Library for Multistage-Active Starting Points for Next-Generation Antimalarials” (ACS Infect Dis, 2020).
